Source: PubChem BioAssay (Tox21)
Values joined by “and” are separate entries in the source; they are usually repeats but may differ in a detail not shown here. Equal values may be shown once. Records with an inconclusive call do not appear. The source holds several records for some structures; these can differ, active in one and inactive in another. Active and inactive are the calls of the source. Unless noted, the call rests on the fitted dose curve; in most records, active means well fitted curve in the direction sought with a large enough effect in the repeat runs; inconclusive means weak or mixed curves; inactive means no such curve, though single readings can be large; an effect the other way counts as inactive or inconclusive.

Assays:
[1] = qHTS assay to identify small molecule antagonists of the estrogen receptor alpha (ER-alpha) signaling pathway using the BG1 cell line in the presence of 0.1 nM 17-beta-estradiol - cell viability counter screen (AID 1259241); further: nearly all actives have a fitted effect of over 40% in size; further: potency means the concentration at half of the fitted maximal effect
In short: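 VM7Luc4E2 cells (endogenous full-length ER-alpha, 4xERE-luciferase), cultured 5 days in charcoal-stripped serum, exposed to compounds with 0.1 nM 17beta-estradiol (final) for 22 hr at 37C. Viability read in same wells as live-cell protease fluorescence after 30 min.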

[2] = qHTS assay to identify small molecule antagonists of the androgen receptor (AR) signaling pathway using the MDA cell line in the presence of 0.5 nM R1881 - cell viability counter screen (AID 1259242); further: nearly all actives have a fitted effect of over 45% in size; further: potency means the concentration at half of the fitted maximal effect
In short: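 Live-cell protease fluorescence, CellTiter-Fluor, 30 min at 37C. Cells: MDA-kb2, 3,000/well, preincubated 5 hr. Compounds plus 0.5 nM R1881 final, 16 hr, 37C, 0% CO2.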

[3] = biological target: Androgen receptor (Homo sapiens) (UniProt P10275); assay: qHTS assay to identify small molecule antagonists of the androgen receptor (AR) signaling pathway using the MDA cell line in the presence of 0.5 nM R1881 (AID 1259243); further: nearly all actives have a fitted effect of over 50% in size; further: potency means the concentration at half of the fitted maximal effect
In short: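 MDA-kb2, MMTV-luc (AR/GR elements); 3,000 cells/well; cpd + 0.5 nM R1881 final; 16 hr 37C, 0% CO2; ONE-Glo 30 min RT; luminescence.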

[4] = qHTS assay to identify small molecule HDAC inhibitors (AID 1259364); further: potency means the concentration at half of the fitted maximal effect;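 further: wild-type HCT-116 cells with endogenous class I/II HDAC activity; nearly all actives have a fitted effect of over 45% in size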
In short: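 HCT-116 (wild type), 1,500 cells/well, overnight; compound 2 hr 37C 5% CO2; HDAC-Glo I/II reagent 30 min RT; luminescence readout.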

[5] = qHTS assay to identify small molecule HDAC inhibitors - cell viability counter screen (AID 1259365); further: series mostly up to about 92 µM; nearly all actives have a fitted effect of over 50% in size
In short: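 Wild-type HCT-116 cells, 1,500/well, cultured overnight, then compound-treated 2 h at 37 C. Viability measured as ATP luminescence with CellTiter-Glo after 30 min at room temperature.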

[6] = qHTS assay to identify small molecule agonists of the sonic hedgehog signaling (Shh) pathway - cell viability counter screen (AID 1259366); further: nearly all actives have a fitted effect of over 50% in size; further: potency means the concentration at half of the fitted maximal effect
In short: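 NIH/3T3-derived Gli1-Luc reporter cells, 2,000 per well, received compound after 4 h and were treated about 23 h at 37C. Viability measured in the same wells by CellTiter-Fluor fluorescence after 1 h.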

[7] = qHTS assay to identify small molecule antagonists of the sonic hedgehog signaling (Shh) pathway - cell viability counter screen (AID 1259367); further: nearly all actives have a fitted effect of over 55% in size
In short: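 Viability was read by CellTiter-Fluor fluorescence in the same wells, reagent added 23 hr into compound treatment and incubated 1 hr at 37C. The 3T3 Gli1-Luc reporter cells (2,000/well) received conditioned medium after compound and ran 24 hr.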

[8] = qHTS assay to identify small molecule antagonists of the sonic hedgehog signaling (Shh) pathway (AID 1259369; calls by dose curve; further: nearly all actives have a fitted effect of over 45% in size; further: potency means the concentration at half of the fitted maximal effect)
In short: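 Luminescence readout: firefly Luc under Gli1 response element in 3T3Gli1-Luc cells (NIH/3T3 clone). Antagonist mode, stimulation by conditioned medium; compound exposure 24hr at 37 C, 5% CO2.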

[9] = biological target: Estrogen receptor beta (Homo sapiens) (UniProt Q92731); assay: qHTS assay to identify small molecule agonists of the estrogen receptor beta (ER-beta) signaling pathway (AID 1259377; active means well fitted activation curve with a large enough effect in the signal ratio in the repeat runs, not every such curve was filed as active; the % refers to the signal ratio)
In short: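 ER-beta-UAS-bla HEK293T cells in medium with 2% charcoal-stripped FBS were exposed to compounds for 16 h at 37C. Beta-lactamase reporter activity was read as fluorescence after 2 h with LiveBLAzer B/G FRET substrate at room temperature.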

[10] = qHTS assay to identify small molecule agonists of the androgen receptor (AR) signaling pathway in the presence of an antagonist - cell viability counter screen (AID 1259379); further: nearly all actives have a fitted effect of over 25% in size; further: potency means the concentration at half of the fitted maximal effect
In short: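 Viability counter screen: CellTiter-Fluor fluorescence, measured in the same wells as the luciferase read-out. MDA-kb2 cells, 3,000/well, with nilutamide at 3.0uM final and compounds at 15 concentrations, 16 hr at 37C, 0% CO2.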

[11] = biological target: Androgen receptor (Homo sapiens) (UniProt P10275); assay: qHTS assay to identify small molecule agonists of the androgen receptor (AR) signaling pathway in the presence of an antagonist (AID 1259381; calls by dose curve; further: nearly all actives have a fitted effect of over 15% in size)
In short: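 Luciferase read-out (ONE-Glo, 30min room temperature) in MDA-kb2 MMTV-reporter cells; agonist mode run in presence of AR antagonist nilutamide, 3.0uM final. Compounds tested as 15-point series, 16hr exposure at 37C, 0% CO2.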

[12] = qHTS assay to identify small molecule antagonists of the estrogen receptor beta (ER-beta) signaling pathway - cell viability counter screen (AID 1259382);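 further: HEK293T cells carrying ER-beta-UAS-bla reporter stimulated with estradiol; series mostly up to about 92 µM; nearly all actives have a fitted effect of over 55% in size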
In short: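 Luminescent ATP read-out (CellTiter-Glo, 30 min, RT) taken in the same wells as the bla reporter assay. HEK293T ER-beta-UAS-bla cells in 2% charcoal-stripped FBS were exposed to compounds with 1nM E2 for 16 hr at 37C.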

[13] = biological target: Estrogen receptor (Homo sapiens) (UniProt P03372); assay: qHTS assay to identify small molecule agonists of the estrogen receptor alpha (ER-alpha) signaling pathway in the presence of an antagonist (AID 1259383; calls by dose curve; further: top concentration of the series differs between compounds; nearly all actives have a fitted effect of over 15% in size)
In short: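 Luciferase luminescence (ONE-Glo, 30min at room temperature) measured in VM7Luc4E2 cells after 22hr compound exposure at 15 concentrations, with 10.0nM ICI-182,780 final present; cells express endogenous ER-alpha and carry four EREs upstream of luciferase.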

[14] = qHTS assay to identify small molecule agonists or antagonists of the thyroid stimulating hormone receptor (TSHR) signaling pathway - wild type cell line counter screen (AID 1259384; calls by dose curve)
In short: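 Counter screen in untransfected Hek293: compounds (15-point titration, triplicate) plus phosphodiesterase inhibitor Ro20-1724 added after 18 h plating; 30 min RT. Intracellular cAMP via competitive d2/cryptate immunoassay, 1 h incubation.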

[15] = biological target: Thyrotropin receptor (Homo sapiens) (UniProt P16473); assay: qHTS assay to identify small molecule antagonists of the thyroid stimulating hormone receptor (TSHR) signaling pathway (AID 1259385; calls by dose curve; further: nearly all actives have a fitted effect of over 20% in size; further: potency means the concentration at half of the fitted maximal effect)
In short: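 Antagonist mode: compound-treated TSHR-expressing HEK293 cells were stimulated with 1.5 ng/mL TSH (final) in presence of Ro20-1724 for 30 min at RT. HTRF cAMP detection after 1 h; each compound tested at 15 concentrations, triplicate.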

[16] = biological target: Estrogen receptor (Homo sapiens) (UniProt P03372); assay: qHTS assay to identify small molecule antagonists of the estrogen receptor alpha (ER-alpha) signaling pathway using the BG1 cell line in the presence of 0.1 nM 17-beta-estradiol (AID 1259244); further: nearly all actives have a fitted effect of over 50% in size; further: potency means the concentration at half of the fitted maximal effect
In short: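 Luminescence after ONE-Glo (30 min, room temperature) measured ERE-luciferase activity in VM7Luc4E2 cells treated 22 h with compound and 0.1 nM final 17beta-estradiol as stimulator.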

[17] = qHTS assay to identify small molecule agonists of the sonic hedgehog signaling (Shh) pathway (AID 1259368; calls by dose curve;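 further: NIH/3T3-derived 3T3Gli1-Luc cells carrying a stable Gli1-driven firefly luciferase reporter; series mostly up to about 92 µM; nearly all actives have a fitted effect of over 15% in size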)
In short: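 Read-out: firefly luciferase luminescence from a Gli1 response element reporter stably integrated in NIH/3T3-derived 3T3Gli1-Luc cells, measured 30 min at room temperature after reagent addition. Compound exposure lasted 24 hr at 37 C, 5% CO2.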

[18] = biological target: Estrogen receptor beta (Homo sapiens) (UniProt Q92731); assay: qHTS assay to identify small molecule antagonists of the estrogen receptor beta (ER-beta) signaling pathway (AID 1259378; active means well fitted inhibition curve with a large enough effect in the signal ratio in the repeat runs, not every such curve was filed as active; the % refers to the signal ratio; further: potency means the concentration at half of the fitted maximal effect)
In short: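 Antagonist mode: compounds added to beta-lactamase reporter HEK293T ER-beta-UAS cells stimulated with E2 (1nM final), 16 hr at 37C. LiveBLAzer B/G FRET substrate, 2 hours room temperature, fluorescence read-out.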

[19] = qHTS assay to identify small molecule agonists of the estrogen receptor beta (ER-beta) signaling pathway - cell viability counter screen (AID 1259380); further: nearly all actives have a fitted effect of over 30% in size; further: potency means the concentration at half of the fitted maximal effect
In short: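 Luminescence read-out (CellTiter-Glo, 30 min, room temp) taken in the same wells as the beta-lactamase reporter assay; ER-beta-UAS-bla HEK293T cells exposed to DMSO-dissolved compounds for 16 hr at 37C in 2% charcoal-stripped FBS medium.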

[20] = qHTS assay to identify small molecule phospholipidosis (PLD) inducers (AID 1259344; active means well fitted curve in the direction sought with a large enough effect; an effect the other way counts as inactive or inconclusive)
In short: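 Phospholipid accumulation was scored by imaging: fixed, Hoechst-counterstained HepG2 cells stained with LipidTOX Red after 24 h compound exposure at 37 C. Read-outs were pit count and pit intensity per well or per cell, with amiodarone and DMSO controls.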

Measured: Potency

Estrogen receptor beta (Homo sapiens), sequence (Q92731 whole entry, looked up): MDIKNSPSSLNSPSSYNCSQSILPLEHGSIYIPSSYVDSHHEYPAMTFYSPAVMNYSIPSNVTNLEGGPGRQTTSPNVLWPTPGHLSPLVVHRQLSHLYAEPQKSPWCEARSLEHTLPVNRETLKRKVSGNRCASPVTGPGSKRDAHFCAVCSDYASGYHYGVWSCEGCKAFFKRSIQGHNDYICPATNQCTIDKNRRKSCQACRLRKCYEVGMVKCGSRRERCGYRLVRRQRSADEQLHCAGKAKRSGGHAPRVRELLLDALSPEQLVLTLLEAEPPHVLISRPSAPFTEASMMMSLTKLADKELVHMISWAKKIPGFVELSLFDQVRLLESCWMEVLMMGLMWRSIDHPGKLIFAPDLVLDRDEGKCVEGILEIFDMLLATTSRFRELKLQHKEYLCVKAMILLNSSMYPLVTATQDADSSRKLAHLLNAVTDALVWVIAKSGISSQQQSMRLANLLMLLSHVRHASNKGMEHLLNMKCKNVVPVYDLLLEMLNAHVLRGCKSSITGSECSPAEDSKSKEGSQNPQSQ
Estrogen receptor (Homo sapiens), sequence (P03372 whole entry, looked up): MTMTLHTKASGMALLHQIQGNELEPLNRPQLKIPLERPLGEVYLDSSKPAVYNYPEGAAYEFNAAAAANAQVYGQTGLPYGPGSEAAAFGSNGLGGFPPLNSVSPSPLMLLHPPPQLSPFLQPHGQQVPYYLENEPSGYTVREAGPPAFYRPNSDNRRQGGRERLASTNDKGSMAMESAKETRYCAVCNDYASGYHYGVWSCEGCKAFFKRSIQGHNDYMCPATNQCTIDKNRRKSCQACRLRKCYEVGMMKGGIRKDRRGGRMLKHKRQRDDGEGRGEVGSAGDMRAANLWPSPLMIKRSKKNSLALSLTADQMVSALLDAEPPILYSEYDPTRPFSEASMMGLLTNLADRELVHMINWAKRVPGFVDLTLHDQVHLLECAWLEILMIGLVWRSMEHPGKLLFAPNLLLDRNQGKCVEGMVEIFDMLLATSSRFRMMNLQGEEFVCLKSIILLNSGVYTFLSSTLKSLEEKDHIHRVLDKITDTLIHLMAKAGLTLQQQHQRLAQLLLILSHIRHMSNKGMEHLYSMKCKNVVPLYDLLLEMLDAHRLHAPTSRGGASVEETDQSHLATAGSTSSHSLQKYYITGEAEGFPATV
Androgen receptor (Homo sapiens), sequence (P10275 whole entry, looked up): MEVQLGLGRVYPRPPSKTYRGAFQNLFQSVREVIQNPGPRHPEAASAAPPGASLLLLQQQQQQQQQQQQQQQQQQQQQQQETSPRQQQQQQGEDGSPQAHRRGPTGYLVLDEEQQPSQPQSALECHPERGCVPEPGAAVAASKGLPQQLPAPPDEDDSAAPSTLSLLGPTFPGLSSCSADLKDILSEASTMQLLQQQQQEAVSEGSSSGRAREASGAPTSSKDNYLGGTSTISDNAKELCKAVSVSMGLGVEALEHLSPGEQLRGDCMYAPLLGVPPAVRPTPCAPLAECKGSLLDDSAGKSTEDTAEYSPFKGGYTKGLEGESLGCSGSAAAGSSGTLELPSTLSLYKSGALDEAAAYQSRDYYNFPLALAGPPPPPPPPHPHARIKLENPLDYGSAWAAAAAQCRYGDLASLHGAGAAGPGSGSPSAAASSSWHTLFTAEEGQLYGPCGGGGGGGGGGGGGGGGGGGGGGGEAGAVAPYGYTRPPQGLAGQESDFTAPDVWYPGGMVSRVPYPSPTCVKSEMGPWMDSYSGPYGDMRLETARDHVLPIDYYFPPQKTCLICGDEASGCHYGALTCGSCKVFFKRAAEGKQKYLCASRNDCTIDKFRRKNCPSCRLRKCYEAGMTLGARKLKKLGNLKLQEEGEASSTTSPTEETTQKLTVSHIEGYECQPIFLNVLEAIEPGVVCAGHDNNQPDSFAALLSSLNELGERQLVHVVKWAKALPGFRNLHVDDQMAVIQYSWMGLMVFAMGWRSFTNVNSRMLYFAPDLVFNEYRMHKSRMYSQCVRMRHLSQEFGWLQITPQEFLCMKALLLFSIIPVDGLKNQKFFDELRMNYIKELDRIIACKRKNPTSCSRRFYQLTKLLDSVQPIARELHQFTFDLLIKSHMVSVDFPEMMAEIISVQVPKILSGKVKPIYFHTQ
Thyrotropin receptor (Homo sapiens), sequence (P16473 whole entry, looked up): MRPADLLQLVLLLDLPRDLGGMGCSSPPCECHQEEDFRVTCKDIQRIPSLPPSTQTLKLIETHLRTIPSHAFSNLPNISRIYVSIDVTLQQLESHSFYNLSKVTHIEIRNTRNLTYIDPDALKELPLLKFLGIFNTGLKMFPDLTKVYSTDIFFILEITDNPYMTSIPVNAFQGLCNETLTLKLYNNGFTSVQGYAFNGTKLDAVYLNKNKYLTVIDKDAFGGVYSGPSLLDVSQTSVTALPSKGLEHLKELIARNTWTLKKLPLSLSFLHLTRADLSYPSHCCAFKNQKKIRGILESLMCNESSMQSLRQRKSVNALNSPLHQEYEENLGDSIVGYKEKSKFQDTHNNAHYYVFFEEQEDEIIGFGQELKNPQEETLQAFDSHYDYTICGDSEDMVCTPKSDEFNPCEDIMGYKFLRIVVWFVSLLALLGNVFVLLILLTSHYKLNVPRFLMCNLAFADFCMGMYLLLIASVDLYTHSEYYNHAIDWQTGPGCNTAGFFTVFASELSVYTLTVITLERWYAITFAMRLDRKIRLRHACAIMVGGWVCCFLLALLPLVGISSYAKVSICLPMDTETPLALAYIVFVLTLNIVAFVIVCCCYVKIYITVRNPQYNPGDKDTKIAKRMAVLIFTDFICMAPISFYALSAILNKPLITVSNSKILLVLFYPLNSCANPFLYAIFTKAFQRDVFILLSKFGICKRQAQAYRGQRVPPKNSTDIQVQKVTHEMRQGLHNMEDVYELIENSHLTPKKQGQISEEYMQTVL

C=CCOC(C)=O
active: [3] 26.9 µM
not listed: [16] | [17] | [18] | [19] | [20]
inactive: all other assays above

CCCCNP(N)(N)=S
not listed: [3] | [9] | [10] | [11] | [20]
inactive: all other assays above

O=C(CCl)c1ccc(Cl)cc1Cl
active: [3] 13.3 µM | [6] 33.5 µM | [8] 5.96 µM | [19] 38.4 µM and 18.8 µM | [15] 23.7 µM
inactive and 29.8 µM (active): [10]
not listed: [9] | [12] | [16] | [18]
inactive: all other assays above

O=[N+]([O-])c1ccc(F)c([N+](=O)[O-])c1
inactive: [20] | [5] | [17] | [9] | [19] | [12] | [13] | [15]
active: [1] 17.4 µM | [2] 30.9 µM | [16] 27.6 µM | [4] 12.3 µM | [6] 24.6 µM | [10] 27.6 µM

Cn1sc(Cl)cc1=O
not listed: [3] | [8] | [11] | [17] | [19]
inactive: all other assays above

N#CCC#N
active: [3] 10.9 µM
not listed: [9] | [10] | [19] | [20]
inactive: all other assays above

CC(=O)NC1CCSC1=O (configuration not stated)
not listed: [9] | [18]
inactive: all other assays above

CCOC(=O)COc1cc(-c2nn(C)c(OC(F)F)c2Cl)c(F)cc1Cl
not listed: [7] | [9] | [10] | [13] | [15] | [16] | [18] | [20]
inactive: all other assays above

O=C(NC(=O)c1c(F)cccc1F)Nc1ccc(OC(F)(F)C(F)OC(F)(F)F)c(Cl)c1 (configuration not stated)
not listed: [3] | [9] | [11] | [20]
inactive: all other assays above

COC(=O)C(Cl)C(=O)OC
not listed: [3] | [8] | [9] | [10] | [11]
inactive: all other assays above

COc1nn(CSP(=S)(OC)OC)c(=O)s1
not listed: [3] | [8] | [9] | [11] | [18] | [19]
inactive: all other assays above

O=C1C(Cl)C(CCl)CN1c1cccc(C(F)(F)F)c1 (configuration not stated)
active: [3] 3.86 µM
not listed: [8] | [9] | [13] | [16] | [19] | [20]
inactive: all other assays above

Sc1ccccc1Cl
not listed: [9] | [10] | [16] | [18] | [20]
inactive: all other assays above

NCCCNCCCN
not listed: [8] | [12] | [13] | [16] | [19] | [20]
inactive: all other assays above

OC(c1ccc(Cl)cc1)(c1ccc(Cl)cc1)c1cccnc1
active: [3] 27.3 µM | [8] 30.6 µM | [18] 38.6 µM
not listed: [7] | [9] | [10] | [15] | [17] | [19] | [20]
inactive: all other assays above

O=C(NCc1cccnc1)Nc1ccc([N+](=O)[O-])cc1
not listed: [3] | [11] | [19] | [20]
inactive: all other assays above

COP(=S)(OC)Oc1cc(Cl)c(I)cc1Cl
active: [3] 54.5 µM | [8] 38.6 µM
not listed: [7] | [13] | [16] | [18] | [19] | [20]
inactive: all other assays above
